# PubChem BioAssay (EPA / NIEHS)
# Active and inactive are the calls of the source. The calls were made as follows: active = hit-call score of the fitted dose curve at least 0.9, where 1 is the maximum; inactive = score below 0.9.
# Read-out: Cytochrome P450 3A7 (Homo sapiens) (UniProt P24462)
# Test: LTEA_HepaRG_CYP3A7: Life Technologies and Expression Analysis (LTEA) Assay for CYP3A7 using HepaRG (AID 2283492)
# Settings: mRNA level, 48 h; actives raise or lower the signal
# Method in brief: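 qRT-PCR of CYP3A7 in HepaRG lysates after 48 h treatment; concentration-response (8 points, max 100 uM) analysed bidirectionally relative to 0.5% DMSO controls.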
# Cytochrome P450 3A7 (Homo sapiens), sequence (P24462 whole entry, looked up): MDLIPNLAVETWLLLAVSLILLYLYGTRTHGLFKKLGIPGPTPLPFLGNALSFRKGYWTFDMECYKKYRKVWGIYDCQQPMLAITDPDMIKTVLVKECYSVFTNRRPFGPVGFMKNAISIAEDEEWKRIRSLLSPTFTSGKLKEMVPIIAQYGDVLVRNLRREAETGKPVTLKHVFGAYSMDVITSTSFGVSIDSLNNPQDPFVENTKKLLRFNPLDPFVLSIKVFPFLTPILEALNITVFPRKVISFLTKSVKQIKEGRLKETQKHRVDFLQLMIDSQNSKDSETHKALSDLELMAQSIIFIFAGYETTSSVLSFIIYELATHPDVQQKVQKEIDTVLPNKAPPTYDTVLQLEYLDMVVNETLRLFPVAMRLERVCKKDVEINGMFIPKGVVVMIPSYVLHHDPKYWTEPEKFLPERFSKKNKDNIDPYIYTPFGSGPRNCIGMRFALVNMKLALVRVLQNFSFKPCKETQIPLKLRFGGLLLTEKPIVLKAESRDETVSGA
SMILES,outcome,AC50
CCCCCCCCCCCCN1CCCC1=O,inactive,–
CC(C)(C)c1cccc(C(C)(C)C)c1O,inactive,–
CCCCCCCCCCCCc1ccccc1S(=O)(=O)O,–,88 µM (active)
CCCCCCCCCCCCCCCS(=O)(=O)Oc1ccccc1,–,8.39 µM (active)
CCCCOCCO,inactive,–
CCCCCCCCC(=O)O,inactive,–
CC(=O)CC(C)(C)O,inactive,–
CCC(C)(C)C1CCC(O)CC1 (stereo unspecified),inactive,–
CC(C)CCCCCCOC(=O)CCCCC(=O)OCCCCCCC(C)C,inactive,–
CCCCCCCC(=O)O,inactive,–
COC(=O)CCCCC(=O)OC,inactive,–
OCCC(F)(F)C(F)(F)C(F)(F)C(F)(F)C(F)(F)C(F)(F)F,inactive,–
C[C@@H]1C[C@H]2[C@@H]3CCC4=CC(=O)C=C[C@]4(C)[C@@]3(F)[C@@H](O)C[C@]2(C)[C@@]1(O)C(=O)COP(=O)(O)O,inactive,–
CCOC(=O)CC(O)(CC(=O)OCC)C(=O)OCC,inactive,–
NC(=O)N1C(=O)C(C(=O)c2cc(Cl)cs2)c2cc(F)c(Cl)cc21 (stereo unspecified),–,24.8 µM (active)
COCC(C)OCC(C)O (stereo unspecified),inactive,–
CC[C@H](C)[C@@H](C(=O)O)n1sc2ccccc2c1=O,inactive,–
Nc1cccc2c(N)cccc12,inactive,–
OC1CCCCC1,inactive,–
COc1ccc([N+](=O)[O-])cc1N,inactive,–
O=c1c(-c2ccc(O)cc2)coc2cc(O)ccc12,inactive,–
CCCOc1sc(C(=O)N2CCC(c3cc(CN)ccc3F)CC2)c(C)c1Br,inactive,–
CC(C)(C)CC(C)(C)c1ccc(O)c(-n2nc3ccccc3n2)c1,inactive,–
CC[C@H](c1ccc(O)cc1)[C@@H](CC)c1ccc(O)cc1,inactive,–
Cc1cc(CCN2CCN(c3nsc4ccccc34)CC2)cc2c1NC(=O)CC2(C)C,–,79.5 µM (active)
c1ccc2c(c1)ccc1ccccc12,–,5.99 µM (active)

# Read-out: CYP3A5 (gene 1577)
# Test: LTEA_HepaRG_CYP3A5: Life Technologies and Expression Analysis (LTEA) Assay for CYP3A5 using HepaRG (AID 2283493)
# Settings: mRNA level, 48 h; actives raise or lower the signal
# Method in brief: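 Readout was CYP3A5 mRNA by qRT-PCR. HepaRG cultures were exposed for 48 h in serum-free induction medium to chemicals at up to 100 uM, and responses were fitted in both directions relative to DMSO vehicle.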
SMILES,outcome,AC50
CCCCCCCCCCCCN1CCCC1=O,inactive,–
CC#C[C@]1(O)CC[C@H]2[C@@H]3CCC4=CC(=O)CCC4=C3[C@@H](c3ccc(N(C)C)cc3)C[C@@]21C,inactive,–
CC(C)(C)c1cccc(C(C)(C)C)c1O,inactive,–
CCCCCCCCCCCCc1ccccc1S(=O)(=O)O,inactive,–
CCCCCCCCCCCCCCCS(=O)(=O)Oc1ccccc1,inactive,–
CCCCOCCO,inactive,–
CCCCCCCCC(=O)O,inactive,–
CC(=O)CC(C)(C)O,inactive,–
CCC(C)(C)C1CCC(O)CC1 (stereo unspecified),inactive,–
CC(C)CCCCCCOC(=O)CCCCC(=O)OCCCCCCC(C)C,inactive,–
CCCCCCCC(=O)O,inactive,–
COC(=O)CCCCC(=O)OC,inactive,–
OCCC(F)(F)C(F)(F)C(F)(F)C(F)(F)C(F)(F)C(F)(F)F,inactive,–
C[C@@H]1C[C@H]2[C@@H]3CCC4=CC(=O)C=C[C@]4(C)[C@@]3(F)[C@@H](O)C[C@]2(C)[C@@]1(O)C(=O)COP(=O)(O)O,inactive,–
CCOC(=O)CC(O)(CC(=O)OCC)C(=O)OCC,inactive,–
NC(=O)N1C(=O)C(C(=O)c2cc(Cl)cs2)c2cc(F)c(Cl)cc21 (stereo unspecified),–,13 µM (active)
COCC(C)OCC(C)O (stereo unspecified),inactive,–
CC[C@H](C)[C@@H](C(=O)O)n1sc2ccccc2c1=O,inactive,–
Nc1cccc2c(N)cccc12,inactive,–
OC1CCCCC1,inactive,–
COc1ccc([N+](=O)[O-])cc1N,inactive,–
O=c1c(-c2ccc(O)cc2)coc2cc(O)ccc12,inactive,–
CCCOc1sc(C(=O)N2CCC(c3cc(CN)ccc3F)CC2)c(C)c1Br,inactive,–
CC1=C(/C=C/C(C)=C/C=C/C(C)=C/C(=O)O)C(C)(C)CCC1,inactive,–
CC(C)(C)CC(C)(C)c1ccc(O)c(-n2nc3ccccc3n2)c1,inactive,–
CC[C@H](c1ccc(O)cc1)[C@@H](CC)c1ccc(O)cc1,–,70.3 µM (active)
Cc1cc(CCN2CCN(c3nsc4ccccc34)CC2)cc2c1NC(=O)CC2(C)C,inactive,–
c1ccc2c(c1)ccc1ccccc12,inactive,–
CCCOC(=O)c1ccc(O)cc1,inactive,–
CCc1ccc(CCOc2ccc(CC3SC(=O)NC3=O)cc2)nc1 (stereo unspecified),inactive,–

# Read-out: Fatty Acid-Binding Protein 1 (FABP1), FABP1 (gene 2168)
# Test: LTEA_HepaRG_FABP1: Life Technologies and Expression Analysis (LTEA) Assay for Fatty Acid-Binding Protein 1 (FABP1) using HepaRG (AID 2283494)
# Settings: mRNA level, 48 h; actives raise or lower the signal
# Method in brief: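 Values reflect bidirectional concentration-response fitting of FABP1 mRNA change against 0.5% DMSO controls. Human HepaRG cultures received eight half-log doses (top 100 uM) for 48 h; expression quantified by TaqMan qRT-PCR with housekeeping-gene normalization.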
SMILES,outcome,AC50
CCCCCCCCCCCCN1CCCC1=O,inactive,–
CC#C[C@]1(O)CC[C@H]2[C@@H]3CCC4=CC(=O)CCC4=C3[C@@H](c3ccc(N(C)C)cc3)C[C@@]21C,–,35.1 µM (active)
CC(C)(C)c1cccc(C(C)(C)C)c1O,inactive,–
CCCCCCCCCCCCc1ccccc1S(=O)(=O)O,–,66.4 µM (active)
CCCCCCCCCCCCCCCS(=O)(=O)Oc1ccccc1,inactive,–
CCCCOCCO,inactive,–
CCCCCCCCC(=O)O,inactive,–
CC(=O)CC(C)(C)O,inactive,–
CCC(C)(C)C1CCC(O)CC1 (stereo unspecified),inactive,–
CC(C)CCCCCCOC(=O)CCCCC(=O)OCCCCCCC(C)C,inactive,–
CCCCCCCC(=O)O,inactive,–
COC(=O)CCCCC(=O)OC,inactive,–
C#C[C@]1(O)CC[C@H]2[C@@H]3CCC4=CC(=O)CC[C@@H]4[C@H]3CC[C@@]21C,inactive,–
OCCC(F)(F)C(F)(F)C(F)(F)C(F)(F)C(F)(F)C(F)(F)F,inactive,–
C[C@@H]1C[C@H]2[C@@H]3CCC4=CC(=O)C=C[C@]4(C)[C@@]3(F)[C@@H](O)C[C@]2(C)[C@@]1(O)C(=O)COP(=O)(O)O,inactive,–
CCOC(=O)CC(O)(CC(=O)OCC)C(=O)OCC,inactive,–
COCC(C)OCC(C)O (stereo unspecified),inactive,–
CC[C@H](C)[C@@H](C(=O)O)n1sc2ccccc2c1=O,inactive,–
Nc1cccc2c(N)cccc12,–,50 µM (active)
OC1CCCCC1,inactive,–
COc1ccc([N+](=O)[O-])cc1N,inactive,–
O=c1c(-c2ccc(O)cc2)coc2cc(O)ccc12,inactive,–
CCCOc1sc(C(=O)N2CCC(c3cc(CN)ccc3F)CC2)c(C)c1Br,inactive,–
CC1=C(/C=C/C(C)=C/C=C/C(C)=C/C(=O)O)C(C)(C)CCC1,–,13.6 µM (active)
CC(C)(C)CC(C)(C)c1ccc(O)c(-n2nc3ccccc3n2)c1,–,50 µM (active)
CC[C@H](c1ccc(O)cc1)[C@@H](CC)c1ccc(O)cc1,–,80.7 µM (active)
Cc1cc(CCN2CCN(c3nsc4ccccc34)CC2)cc2c1NC(=O)CC2(C)C,–,69.7 µM (active)
c1ccc2c(c1)ccc1ccccc12,inactive,–
CCCOC(=O)c1ccc(O)cc1,inactive,–
CCc1ccc(CCOc2ccc(CC3SC(=O)NC3=O)cc2)nc1 (stereo unspecified),–,88.3 µM (active)
